Assay outcomes: PubChem, several laboratories
Only some compounds are listed: those with a hit (about 2.1% of all), similar ones and a draw of the others.
PrPC TRFRET: reduces human prion protein on the cell surface; inhibition, % at 13.8 µM; cell surface PrPC, TR-FRET read-out; P04156; 370,000 tested, 0.43% active; in the data active means inhibition above about 24%
MazEF act: activators of E. coli MazEF toxin-antitoxin RNase | P0AE70 | FAM/BHQ RNA-DNA oligo cleavage fluorescence, 5 h | activation, % at 20 µM | 350,000 tested, 0.32% active; in the data active means activation above about 50%
Target sequence (P0AE70 whole entry, looked up): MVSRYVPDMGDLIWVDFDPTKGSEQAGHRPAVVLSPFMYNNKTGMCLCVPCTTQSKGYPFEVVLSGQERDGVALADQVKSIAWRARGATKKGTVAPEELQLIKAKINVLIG
BJeLR lethal: kills HRASV12-expressing BJeLR cells; inhibition, % (concentration not given with the values); BJeLR (HRASV12) viability, CellTiter-Glo ATP luminescence, 48 h; 300,000 tested, 0.17% active; in the data active means inhibition above about 50%
PfHsp40 yeast: restores yeast growth despite PfHsp40 toxicity | S. cerevisiae expressing PfHsp40, growth rescue, ATP luminescence | growth rescue, % at 12.5 µM | 340,000 tested, 0.68% active | AID 504582; in the data active means growth rescue above about 28%, passing the limit was not always enough;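 further: yeast W303a lacking pdr1 and pdr3 grown in galactose medium; growth measured after three days at 30 °C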
DUSP3 inh: inhibitors of human VHR1 phosphatase (DUSP3) | inhibition, % at 13.3 µM | 290,000 tested, 0.52% active | recombinant VHR phosphatase, pNPP absorbance; in the data active means inhibition above about 50%
Target sequence (P51452 whole entry, looked up): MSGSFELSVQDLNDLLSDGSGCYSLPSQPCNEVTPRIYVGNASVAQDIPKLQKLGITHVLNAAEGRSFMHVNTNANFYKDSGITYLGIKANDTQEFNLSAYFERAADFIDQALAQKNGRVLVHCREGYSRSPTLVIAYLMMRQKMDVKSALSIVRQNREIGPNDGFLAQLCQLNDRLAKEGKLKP
PrP UTR inh: inhibition of PrP 5' UTR reporter expression. cell-based PrP 5' UTR mRNA reporter, plate reader. inhibition, % (test concentration not listed). 340,000 tested, 0.35% active. AID 488862; in the data active means inhibition above about 52%
PrP 5UTR single: prion 5' UTR mRNA inhibition, cherry-pick retest; 1,100 tested, 48% active; inhibition, % at 2.5 µM; shares compounds with PrP UTR inh; cell-based prion protein 5' UTR reporter, plate reader; in the data active means inhibition above about 54%
Numbers stand for hits; – = inactive; ? = inconclusive; · = no result shown.

SMILES	PrPC TRFRET	MazEF act	BJeLR lethal	PfHsp40 yeast	DUSP3 inh	PrP UTR inh	PrP 5UTR single
COc1cc2ccccc2nn1	–	–	–	–	–	–	·
CC(=O)C1=C(O)C(CSCc2ccccc2)N(C)C1=O (configuration not stated)	–	–	·	–	·	–	·
CCOC(=O)[C@@]12CN(C(=O)OC(C)(C)C)CC=C1N(Cc1ccc(OC)cc1)C(=O)[C@H]2CC(=O)NCc1cccs1	–	·	·	·	·	·	·
O=C(Nc1ccc(Nc2ccccc2)cc1)C(Cl)Cl	–	–	–	–	–	–	·
COc1cccc(CNC(=O)COC(=O)c2cc([N+](=O)[O-])ccc2N2CCCC2)c1	–	–	·	–	·	84	–
COC(=O)C1=CO[C@@H](O[C@@H]2O[C@H](CO)[C@@H](O)[C@H](O)[C@H]2O)C2C1C=C[C@@]2(O)CO (some centres not stated)	–	–	·	–	·	76	–
CN1/C(=C\C(=S)NC(=O)c2ccc([N+](=O)[O-])cc2)C(C)(C)c2ccccc21	–	–	–	–	–	–	·
Cc1ccc(CN2CCCN(Cc3c(F)cccc3Cl)S2(=O)=O)cc1	–	–	–	–	–	–	·
CCC1(c2ccccc2)NC(=S)N(c2ccc(C)cc2)N1 (configuration not stated)	–	–	–	–	–	76	–
COc1ccc(OC)c(S(=O)(=O)N2CCCCC2C(=O)N2CCN(c3ccc(F)cc3)CC2)c1 (configuration not stated)	–	·	·	·	·	·	·
COC(=O)c1cc2c(c3c4cc(OC)ccc4n(S(=O)(=O)c4ccc(OC)cc4)c13)C(=O)N(C)C2	–	·	·	·	·	·	·
S=C(NCc1ccco1)Nc1cc(-c2ccccc2)[nH]n1	–	–	–	–	–	62	–
Cc1cccc2cc(C#N)c(NCCNC(=S)NCCCN3CCOCC3)nc12	–	–	–	–	–	–	·
CN(C)CC(C)(C)CNS(=O)(=O)c1ccc(OC(F)(F)F)cc1	–	–	–	–	–	59	–
COC(=O)c1c(-c2ccccc2)csc1NC(=O)c1c(-c2ccccc2)noc1C	–	–	–	–	–	–	·
CC1CC(C)CN(C(=O)COC(=O)COc2ccccc2C#N)C1 (configuration not stated)	–	–	·	–	·	–	·
NC(Cc1ccc(Cl)cc1)c1csc(Nc2cc(NCCCO)ncn2)n1 (configuration not stated)	–	·	·	·	·	·	·
Cc1c(Cc2ccccc2)sc(/N=C/c2ccc3ccccc3c2)c1C(N)=O	·	–	·	–	–	60	95
COCCNc1nc2ccccc2n2cnnc12	–	–	–	–	–	–	·
CC1CCc2c(sc(NC(=O)CSc3ncn[nH]3)c2C#N)C1 (configuration not stated)	–	–	–	–	–	70	79
CCOc1ccc(CCNC(=O)Cn2ccc3cc(S(=O)(=O)N4CCCC4)ccc32)cc1	–	–	–	–	53	–	·
CCCCn1c(-c2ccccc2)nc2c(=O)n(C)c(=O)[nH]c21	–	–	–	–	–	78	–
O=C(NCCN1CCCCC1)Nc1cccc(F)c1	–	–	–	–	57	–	·
Cc1ccc2c(c1)sc(=NC(=O)c1cccs1)n2C	–	–	–	–	–	65	–
CCOC(=O)c1sc(=S)n(-c2cc(F)ccc2F)c1N	–	–	–	–	–	–	·
SMILES	PrPC TRFRET	MazEF act	BJeLR lethal	PfHsp40 yeast	DUSP3 inh	PrP UTR inh	PrP 5UTR single
Nc1nc(N)n(-c2ccccc2)c(=Nc2ccccc2)n1	–	–	–	–	–	–	·
Oc1c(C(Nc2ccccn2)c2cccnc2)cc(Cl)c2cccnc12 (configuration not stated)	–	–	–	317.9	–	–	·
COc1cccc(C(=O)O/N=C(\N)c2ccccn2)c1OC	–	–	–	–	·	52	?
O=C(N/N=C/c1c[nH]c2ccccc12)c1[nH]c2ccc(Br)cc2c1-c1ccccc1	–	–	–	–	–	68	88
CCCCNC(=O)CCCCn1c(=S)[nH]c2c([nH]c3ccc(OC)cc32)c1=O	–	–	–	–	–	–	·
Cc1ccccc1S(=O)(=O)Cc1ccc(C(=O)NCc2cccnc2)o1	–	–	–	–	–	–	·
COc1ccc(CCNC(=O)c2coc(=O)c(Br)c2)cc1	–	–	–	·	–	·	·
COCCN1C(=O)C(CC(=O)Nc2ccc(C(C)=O)cc2)SC1=Nc1ccccc1 (configuration not stated)	–	–	–	–	57.4	–	·
COc1ccc(N(C)S(=O)(=O)c2cccc(C(=O)NC3CCCC3)c2)cc1	–	–	–	–	–	–	·
COc1ccc(C(=O)CSc2ccc(-c3ccccc3)nn2)cc1	–	–	–	–	–	–	·
Cc1ccc(NC(=O)C2CCCN(S(=O)(=O)c3cnc[nH]3)C2)c(Br)c1 (configuration not stated)	–	–	–	–	–	73	–
COc1cccc2sc(Nc3nnc(-c4cccs4)o3)nc12	–	–	–	–	–	–	·
COc1ccccc1Oc1c(C)oc2cc(OC(=O)N(C)C)ccc2c1=O	–	–	–	93	·	–	·
C=CCN=C1NN=C(c2ccc3c(c2)OCCO3)CS1	–	–	–	–	–	59	79
COc1cccc(CN[C@@H]2CC[C@@]34CCCN3C(=O)CCC[C@H]4C2)c1	–	·	·	·	·	·	·
O=C(CCS(=O)(=O)Cc1ccccc1)N1CCN(c2ccc([N+](=O)[O-])cc2)CC1	–	–	–	–	–	80	–
Cc1ccc(NC(=O)C2C(c3ccccc3)C=CC(c3ccccc3)C2C(=O)O)cc1 (configuration not stated)	–	–	–	172	–	–	·
CCCOc1ccccc1C1CC(=O)Nc2cc3c(cc21)OCCO3 (configuration not stated)	·	–	–	–	–	70	80
CC(C)c1nnc(NC(=O)CSc2nnc(NC(=O)c3c(F)cccc3F)s2)s1	–	–	–	–	–	79	–
CCOC(=O)Cn1c(=NC(=O)C2COc3ccccc3O2)sc2cc(S(N)(=O)=O)ccc21 (configuration not stated)	–	–	–	–	–	–	·
COc1ccc(C(C)=O)cc1CSc1nc2cc(Cl)ccc2o1	–	–	–	–	–	57	–
CN=c1scc(-c2ccccc2F)n1/N=C/c1ccc[nH]1	–	–	–	–	–	92	91
CC1=Nc2cc(C(=O)NCc3ccco3)ccc2Sc2ccc(C)cc21	–	–	54	–	–	61	88
COc1ccc2nc(C)cc(SCC(=O)N/N=C/c3ccco3)c2c1	–	–	–	–	–	–	·
CCOc1ccccc1NS(=O)(=O)c1cc2c3c(c1)CC(=O)N3CCC2	–	–	–	–	–	–	·
CC(=O)Nc1ccc(CN2CCCC(CCC(=O)NCc3ccccc3F)C2)cc1 (configuration not stated)	–	–	–	–	–	80	–
O=C(O)C(Cc1c[nH]c2ccccc12)NS(=O)(=O)c1ccc(Cl)c(C(F)(F)F)c1 (configuration not stated)	–	–	–	–	–	·	·
O=C(CCc1ccccc1)NNC(=S)NCCc1ccccc1	–	–	–	–	–	–	·
COc1ccc(C(=O)Nc2ccncc2)c(OC)c1	–	–	–	–	–	–	·
